Results: PubChem BioAssay AID893 (National Center for Advancing Translational Sciences (NCATS), 2007)
Screen size: about 75,000 compounds; about 5,700 (7.6%) were called active. A call without a number means that no potency is given here. Not shown: some 7% with an inconclusive outcome. For the sample, actives were picked, then their nearest neighbours and some compounds at random. Values without a mark were called inactive. Calls follow the shape of the dose curve; as a rule, active = well fitted inhibition curve with a large enough effect; inconclusive = small, poorly fitted or top-dose-only effect; inactive = no such curve, though single readings can be large or run the other way.

The compounds below were run against 3-hydroxyacyl-CoA dehydrogenase type-2 (Homo sapiens) (UniProt Q99714) (assay: qHTS Assay for Inhibitors of HSD17B4, hydroxysteroid (17-beta) dehydrogenase 4). Conditions: recombinant HSD17B10, NADH fluorescence kinetic; series mostly up to 57.1 µM.
Outline: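 20 nM HADH2, pH 9.0 Tris/Tween; cpd preinc 15 min RT; start w/ 1 mM NAD+ + 90 uM b-hydroxybutyryl-CoA; kinetic fluor ex360/em450 q30s x 4 min; delta last-first.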
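Also: the protocol describes HADH2 (HSD17B10) and not the HSD17B4 of the title; nearly all actives have a fitted effect of over 70% in size.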
Potency is read from the fitted curve at half-maximal effect.

SMILES	Potency	activity change, negative = inhibition
Cc1cc(N2CCCC2)n2nc(C)c(-c3ccccc3)c2n1	inactive	–
CCOC(=O)c1nnn(-c2nonc2OC)c1-c1ccccc1	inactive	–
CCCCCCCCCCCC(=O)O	inactive	–
CC(C)(C)c1csc(NC2=NS(=O)(=O)c3ccccc32)n1	inactive	–
Cc1cc(C(=O)COC(=O)CCCN2C(=O)c3ccccc3C2=O)c(C)n1C	inactive	–
COc1ccc2nc(NC(=O)c3ccc(Br)s3)sc2c1	31.6 µM (active)	–
COc1cc(C2C(C(=O)Nc3ccc(F)cc3)=C(C)Nc3nc(CCCO)nn32)cc(OC)c1OC (stereo unspecified)	inactive	–
COc1ccc(C(=O)N(Cc2ccc(N(C)C)cc2)C2CCS(=O)(=O)C2)cc1 (stereo unspecified)	inactive	–
CC1C(O)CC2C(C(=O)O)=CO[C@@H](O[C@H]3OC(CO)C(O)C(O)C3O)C21 (stereo partly specified)	inactive	–
CC(NC(=O)CN1CCN(Cc2ccc(Cl)cc2)C1=O)c1ccc2c(c1)OCCO2 (stereo unspecified)	inactive	–
COC(=O)c1ccccc1NC(=O)Cn1nc(C(F)(F)F)c2c1CCC2	inactive	–
COc1ccc2[nH]c3c(=O)n(Cc4ccco4)cnc3c2c1	3.16 µM (active)	–
O=c1[nH]c(-c2cccs2)nc2ccccc12	inactive	–
Cc1cc(C(=O)OCC(=O)c2c(N)n(C)c(=O)n(C)c2=O)c(C)o1	inactive	–
Cc1c(C(=O)Nc2ccccc2Cl)oc2ccc(S(=O)(=O)N3CCC4(CC3)OCCO4)cc12	25.1 µM (active)	–
CCCCOc1ccc(NC(=O)CSCC(=O)OCC)cc1	inactive	–
CSc1sc(C)cc1C1C(C#N)=C(N)N(c2cccnc2)C2=C1C(=O)CCC2 (stereo unspecified)	15.8 µM (active)	–
CCCCN(CC)C(=O)CN(C)S(=O)(=O)c1cccc2nsnc12	inactive	–
COc1ccc(COC(=O)N/N=C2/C[C@@H](O)[C@@H](O)[C@@H]3[C@@H]4C(=O)N([C@@H](C)c5ccccc5)C(=O)[C@H]4CC[C@@H]23)cc1	–	-1.08% [at 11.4 µM]
COCCCNC(=O)COc1cc(C)c(Cl)c(C)c1	inactive	–
c1ccc2[nH]c(-c3nc4ccccc4[nH]3)nc2c1	25.1 µM (active)	–
O=C(CCn1c(=S)[nH]c2ccccc2c1=O)NCCCN1CCCC1=O	inactive	–

SMILES	Potency	activity change, negative = inhibition
Cc1nc2ccccc2c2oc(C(=O)NCCCN3CCC(C)CC3)cc12	inactive	–
Cc1cc2nc(-c3ccc(NC(=O)c4cccnc4)cc3)oc2cc1C	inactive	–
COCCn1c(=O)c(-c2cc(F)cc(F)c2)nc2cnc(N3CCNCC3)nc21	25.1 µM (active)	–
Cc1cc(C)cc(N)c1	inactive	–
COc1ccccc1-c1nnc(SCC(=O)Nc2cc(C)on2)o1	inactive	–
CCOC(=O)N1CCC(NC(=O)COc2cc(=O)n(C)c3ccccc23)CC1	inactive	–
CO/N=C(\C(=O)N[C@@H]1C(=O)N2C(C(=O)O)=C(COC(C)=O)CS[C@H]12)c1csc(N)n1 (stereo in doubt)	inactive	–
CCCNC(=O)OC[C@@H]1O[C@H](c2ccccc2)C=C[C@@H]1Oc1ccc(OC)cc1	–	-0.586% [at 11.4 µM]
COc1cccc(-n2cc3c(c2-c2ccccc2)c(=O)n(C)c(=O)n3C)c1	inactive	–
COC(=O)[C@@]1(Cc2ccccc2)[C@H]2c3cc(C(=O)N(C)C)n(CCSCCO)c3C[C@H]2CN1C(=O)c1ccccc1	inactive	–
O=C(CSc1nnc(-c2ccco2)n1-c1ccccc1)NCCc1ccccc1	inactive	–
Cc1cc(C(F)(F)F)nn1-c1nc(-c2ccco2)cc(C(F)(F)F)n1	31.6 µM (active)	–
CCOC(=O)Cn1c(CN(Cc2ccccc2)Cc2ccccc2)nc2c1c(=O)[nH]c(=O)n2C	inactive	–
Cc1cc(C(F)(F)F)nn1CC(=O)N1CCCC1	inactive	–
CC(=O)c1cccc(NC(=O)c2ccncc2)c1	inactive	–
Oc1c(CN2CCOCC2)ccc(CN2CCOCC2)c1O	–	-11.5% [at 11.4 µM]
COC(=O)CC1C(C)(C)C(OC(C)=O)C2CC3=C4CC(=O)OC(c5ccoc5)[C@]4(C)CCC3[C@@]1(C)C2=O (stereo partly specified)	inactive	–
O=C(Nc1nncs1)c1ccccc1NS(=O)(=O)c1cccs1	25.1 µM (active)	–
CCCC(=O)Nc1cc(OCC)c(NC(=O)NC2CCCCC2)cc1OCC	inactive	–
Cc1occc1C(=O)Nc1nnc(C2CCCCC2)s1	inactive	–
CCc1ccc(NC(=O)CSc2nnc(-c3cnccn3)n2Cc2ccco2)cc1	inactive	–
CC1(C)CC(=O)NC=C(c2ccccc2)C1	inactive	–

SMILES	Potency	activity change, negative = inhibition
CC1O[C@@H](Oc2c(-c3ccc(O)c(O)c3)oc3cc(O)cc(O)c3c2=O)C(O)C(O)C1O (stereo partly specified)	inactive	–
Cc1ccc(C(=O)OCC(=O)NCc2ccc3c(c2)OCO3)s1	inactive	–
O=C(COC(=O)CCC(=O)c1cccs1)NCc1ccco1	25.1 µM (active)	–
COc1ccc(OC)c(S(=O)(=O)Nc2ccccc2F)c1	inactive	–
CCn1nc(NC(=O)c2ccco2)c2cc3ccc(C)cc3nc21	20 µM (active)	–
OC(COc1ccccc1)Cn1cc(Br)cn1 (stereo unspecified)	inactive	–
COc1ccc(S(=O)(=O)N2CCC(C(=O)N3CCOCC3)CC2)cc1OC	inactive	–
COc1ccc(CCNC(=O)c2ccco2)cc1	inactive	–
NS(=O)(=O)c1ccc(CCNC(=O)Nc2ccc(Cl)cc2)cc1	inactive	–
CCOC(=O)CSC1=C(C#N)C(c2ccco2)C(C(=O)OCc2ccccc2)=C(C)N1 (stereo unspecified)	inactive	–
O=C(O)CCC(=O)NCc1ccc2[nH]c3c(c2c1)CCCC3	inactive	–
COc1ccccc1OCCNCC(O)COc1cccc2[nH]c3ccccc3c12 (stereo unspecified)	inactive	–
CC(=O)OCC1OC(C#Cc2ccccc2Cl)C=CC1OC(C)=O (stereo unspecified)	–	-6.58% [at 11.4 µM]
Cn1cc(-c2nc3cnc(N4CCNCC4)nc3n(CCC#N)c2=O)c2ccccc21	inactive	–
Cn1cccc1C(=O)NC(=O)COC(=O)Cc1coc2ccc3ccccc3c12	31.6 µM (active)	–
CCOc1ccccc1NC(=O)c1cc(S(=O)(=O)N2CCC3(CC2)OCCO3)ccc1F	inactive	–
COc1ccc(-c2oc3cc(OC)ccc3c2C(=O)c2ccc(C#N)cc2)cc1	inactive	–
COc1ccccc1C(=O)NCCn1cc(SCC(=O)NCc2ccco2)c2ccccc21	inactive	–
COc1ccc2[nH]c3ccc(OC)cc3c2c1	25.1 µM (active)	–
N#Cc1nc(-c2ccc(OCc3ccccc3)cc2)oc1NCCCN1CCOCC1	25.1 µM (active)	–
CCCCN(CC)CCCNC(=O)CS(=O)(=O)Cc1nc(-c2cccc(OC)c2)oc1C	inactive	–
Cc1noc(C)c1S(=O)(=O)N(CC(=O)NCc1ccc(Cl)cc1)c1ccc2c(c1)OCO2	inactive	–
